# Source: PubChem BioAssay (NCATS)
# Results filed as inconclusive are left out. A call without a number means that no potency is given here. Activity calls are given as the source filed them. The call rests on the fitted dose curve; in most records, active means well fitted inhibition curve with a large enough effect; inconclusive means small, poorly fitted or top-dose-only effect; inactive means flat fitted curve, though single readings scatter.
# Tested on: GB4
# Assay: qHTS profiling for inhibitors of Plasmodium falciparum proliferation (AID 504749); further: nearly all actives have a fitted effect of over 60% in size
# Details: P. falciparum in erythrocytes, SYBR Green DNA, 72 h; series mostly up to 28.7 µM
# How it was run: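 Infected RBCs, 0.3% parasitemia/2.5% Hct final; cpd 72 h, 37 C, 5% CO2; lysis buffer with saponin/triton/SYBR Green I, o/n RT dark; FI 485/535; norm. to artemisinin (0.29 uM) and DMSO.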
row,Structure (SMILES),Potency
1,CCCCC(CC)COS(=O)(=O)O (configuration not stated),inactive
2,CC1(O)CCC(C(C)(C)O)CC1 (configuration not stated),inactive
3,CCCCCCOC(=O)c1cccnc1,inactive
4,FC(F)(F)COCC(F)(F)F,inactive
5,CCCCCCCCCCCC(=O)N(CCO)CCO,inactive
6,O=P(O)(O)OC[C@H]1O[C@](O)(COP(=O)(O)O)[C@@H](O)[C@@H]1O,inactive
7,COc1cc(S(C)=O)ccc1-c1nc2ncccc2[nH]1 (configuration not stated),inactive
8,O=c1[nH]c(=O)n([C@H]2C[C@H](O)[C@@H](CO)O2)cc1/C=C/Br,inactive
9,CC(=O)[C@H]1CC[C@H]2[C@@H]3C=CC4=CC(=O)CC[C@@]4(C)[C@H]3CC[C@]12C,inactive
10,NC(N)=O,inactive
11,CCC(C(=O)NC(N)=O)c1ccccc1 (configuration not stated),inactive
12,CC(CCc1ccc(O)cc1)NCC(O)c1ccc(O)cc1 (configuration not stated),inactive
13,Nc1nccs1,inactive
14,NC(=S)NS(=O)(=O)c1ccc(N)cc1,inactive
15,O=C(OCc1ccccc1)c1ccc(O)cc1,inactive
16,CC1C(=O)CC2C3(C)CCC2(C(C)C(=O)O)C(=O)C13 (configuration not stated),inactive
17,O=C(NNCS(=O)(=O)O)c1ccncc1,inactive
18,CC(=O)Nc1ccc(OC(C)=O)cc1,inactive
19,CC/C(=C(/CC)c1ccc(OP(=O)(O)O)cc1)c1ccc(OP(=O)(O)O)cc1,inactive
20,OC[C@H]1O[C@@](CO)(O[C@H]2O[C@H](CO)[C@@H](O)[C@H](O)[C@H]2O)[C@@H](O)[C@@H]1O,inactive
21,[O-][N+](=Nc1ccccc1)c1ccccc1,inactive
22,NC(=O)[C@H]1O[C@@H](O)[C@H](O)[C@@H](O)[C@@H]1O,inactive
